Source: PubChem BioAssay (Tox21)
Several values for one entry are separate records, joined by “and”; a condition that tells them apart may be missing. Identical values can stand only once. Records with an inconclusive call do not appear. Activity calls are given as the source filed them. Calls follow the shape of the full dose curve.

Target: Acetylcholinesterase (Homo sapiens) (UniProt P22303)
Experiment: Acetylcholinesterase (AChE) small molecule antagonists: colormetric cell-based qHTS assay (AID 1347395); also: nearly all actives have a fitted effect of over 30% in size
Details: SH-SY5Y cells AChE activity, colorimetric (Ellman); series mostly up to 115 µM; activity, negative = inhibition: at the top concentration
Procedure, shortened: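 Homogeneous whole-cell format. SH-SY5Y cells seeded overnight, dosed with compound (30 min, 37 C, 5% CO2), then given DTNB/acetylthiocholine cocktail for 90 min at 37 C; colorimetric signal.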
% is scaled to controls: 0 for no effect and ±100 for the full control effect; potency is read from the fitted curve at half-maximal effect.

Acetylcholinesterase (Homo sapiens), sequence (P22303 whole entry, looked up): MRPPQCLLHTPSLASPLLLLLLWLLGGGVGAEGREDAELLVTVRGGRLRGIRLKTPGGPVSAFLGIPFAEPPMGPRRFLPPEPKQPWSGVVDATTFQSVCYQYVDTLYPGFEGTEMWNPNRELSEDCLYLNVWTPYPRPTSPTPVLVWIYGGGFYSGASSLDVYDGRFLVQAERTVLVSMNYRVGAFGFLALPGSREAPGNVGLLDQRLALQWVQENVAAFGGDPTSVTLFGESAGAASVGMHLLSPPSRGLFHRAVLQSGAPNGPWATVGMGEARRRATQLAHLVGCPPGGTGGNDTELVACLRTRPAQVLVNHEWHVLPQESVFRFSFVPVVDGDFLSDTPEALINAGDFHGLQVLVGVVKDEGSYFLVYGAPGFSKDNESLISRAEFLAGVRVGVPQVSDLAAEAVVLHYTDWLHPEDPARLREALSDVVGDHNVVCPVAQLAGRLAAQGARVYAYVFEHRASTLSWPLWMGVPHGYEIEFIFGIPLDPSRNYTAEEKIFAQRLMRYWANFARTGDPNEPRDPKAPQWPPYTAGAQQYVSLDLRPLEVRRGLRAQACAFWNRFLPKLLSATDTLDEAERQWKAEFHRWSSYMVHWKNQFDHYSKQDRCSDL

Row | Structure (SMILES) | activity, negative = inhibition | Potency
1 | Cc1ccccc1OP(=O)(Oc1ccccc1C)Oc1ccccc1C | -1.33% (inactive) | 
2 | CC(C)(C)c1ccc(OP(=O)(Oc2ccccc2)Oc2ccccc2)cc1 |  | 31.9 µM (active)
3 | C[C@]12Cc3cn[nH]c3C[C@@H]1CC[C@@H]1[C@@H]2CC[C@@]2(C)[C@H]1CC[C@]2(C)O | 2.12% [at 52.9 µM] (inactive) | 
4 | CCOP(=S)(NC(C)C)Oc1ccccc1C(=O)OC(C)C (stereo unspecified) | -3.22% (inactive) | 
5 | Cc1cc(C2CC2)nc(Nc2ccccc2)n1 | 1.49% (inactive) | 
6 | CC1=C2C[C@H]3[C@@H](CC=C4C[C@@H](O)CC[C@@]43C)[C@@H]2CC[C@]12O[C@@H]1C[C@H](C)CN[C@H]1[C@H]2C | -2.05% [at 52.9 µM] (inactive) | 
7 | Cc1ccc2cc3c(ccc4ccccc43)c3c2c1CC3 | -0.58% [at 52.9 µM] (inactive) | 
8 | O=S1OCC2C(CO1)C1(Cl)C(Cl)=C(Cl)C2(Cl)C1(Cl)Cl (stereo unspecified) |  | inactive
9 | CN1C2CCC(C)(C)C1CC(OC(=O)C(O)(c1cccs1)c1cccs1)C2 (stereo unspecified) | -3.31% [at 52.9 µM] (inactive) | 
10 | CCCCCCCc1ccc(O)cc1 | 1.67% (inactive) | 
11 | CCN(CC)CCc1c[nH]c2ccccc12 | 3.37% (inactive) | 
12 | C#CCC1=C(C)C(OC(=O)C2C(C=C(C)C)C2(C)C)CC1=O (stereo unspecified) | 0.465% (inactive) | 
13 | CSC1=N[C@@](C)(c2ccccc2)C(=O)N1Nc1ccccc1 | -0.651% (inactive) | 
14 | O=[N+]([O-])c1cccc2cccc([N+](=O)[O-])c12 |  | 20.1 µM (active)
15 | CO/N=C(\C(=O)OC)c1ccccc1CO/N=C(\C)c1cccc(C(F)(F)F)c1 | 0.465% (inactive) | 
16 | CCOP(=O)(Sc1ccccc1)Sc1ccccc1 |  | 3.99 µM (active)
17 | FC(F)C(F)(F)OCC(Cn1cncn1)c1ccc(Cl)cc1Cl (stereo unspecified) | -3.26% (inactive) | 
18 | C[C@H]1[C@H](c2ccc(Cl)cc2)SC(=O)N1C(=O)NC1CCCCC1 | 1.18% (inactive) | 
19 | c1ccc(Nc2ccc(Nc3ccccc3)cc2)cc1 | 2.42% (inactive) | 
20 | c1csc(-c2ccc(-c3cccs3)s2)c1 | 3.91% (inactive) | 
21 | CCCCCCC[CH2][Sn]([Cl])([Cl])[CH2]CCCCCCC | -2.68% (inactive) | 
22 | Nc1ccc(N=Nc2ccccc2)cc1 | 16.1% (inactive) | 
23 | Clc1ccc(C(c2ccc(Cl)cc2)C(Cl)Cl)cc1 |  | inactive
24 | CCN(CC)Cc1nccn1-c1ccc([N+](=O)[O-])cc1C(=O)c1ccccc1Cl | 3.52% [at 52.9 µM] (inactive) | 
25 | C=Cc1cccc(CCl)c1 | 0.421% [at 300 µM] (inactive) | 
26 | S=C=NCCc1ccccc1 | 1.59% (inactive) | 
27 | N#Cc1c[nH]cc1-c1cccc2c1OC(F)(F)O2 | -0.0257% (inactive) | 
28 | c1ccc(N=NNc2ccccc2)cc1 |  | inactive
29 | ClC1=C(Cl)[C@]2(Cl)[C@@H]3[C@H]4C[C@H]([C@@H]5O[C@H]45)[C@@H]3[C@@]1(Cl)C2(Cl)Cl | 1.37% (inactive) | 

Target: Acetylcholinesterase (Homo sapiens) (UniProt P22303)
Experiment: Acetylcholinesterase (AChE) small molecule antagonists: enzyme-based qHTS assay (AID 1347397); also: nearly all actives have a fitted effect of over 55% in size
Details: Potency: AChE enzyme activity inhibition; series mostly up to 115 µM; activity change, negative = inhibition: at the top concentration
Procedure, shortened: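 Tox21 library chemicals are tested in qHTS format against recombinant human AChE. The enzyme, dispensed at 50 mU/mL, sits with compound for 30 min at room temperature. A DTNB–acetylthiocholine cocktail follows, and colour is read after 10 min.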

Row | Structure (SMILES) | activity change, negative = inhibition | Potency
30 | Cc1ccccc1OP(=O)(Oc1ccccc1C)Oc1ccccc1C | -1.63% (inactive) | 
31 | CC(C)(C)c1ccc(OP(=O)(Oc2ccccc2)Oc2ccccc2)cc1 |  | 22.6 µM (active)
32 | CCOP(=S)(NC(C)C)Oc1ccccc1C(=O)OC(C)C (stereo unspecified) | 1.19% (inactive) | 
33 | CC1=C2C[C@H]3[C@@H](CC=C4C[C@@H](O)CC[C@@]43C)[C@@H]2CC[C@]12O[C@@H]1C[C@H](C)CN[C@H]1[C@H]2C | -0.789% [at 53 µM] (inactive) | 
34 | CN1C2CCC(C)(C)C1CC(OC(=O)C(O)(c1cccs1)c1cccs1)C2 (stereo unspecified) | -0.896% [at 53 µM] (inactive) | 
35 | CCN(CC)CCc1c[nH]c2ccccc12 | 3.51% (inactive) | 
36 | C#CCC1=C(C)C(OC(=O)C2C(C=C(C)C)C2(C)C)CC1=O (stereo unspecified) | -7.89% (inactive) | 
37 | CSC1=N[C@@](C)(c2ccccc2)C(=O)N1Nc1ccccc1 | 0.132% (inactive) | 
38 | O=[N+]([O-])c1cccc2cccc([N+](=O)[O-])c12 | -16.5% (inactive) | 
39 | Oc1ccc([C@H]2CNCc3c2ccc(O)c3O)cc1O | -18% [at 53 µM] (inactive) | 
40 | CCOP(=O)(Sc1ccccc1)Sc1ccccc1 |  | 17.8 µM (active)
41 | C[C@H]1[C@H](c2ccc(Cl)cc2)SC(=O)N1C(=O)NC1CCCCC1 | -0.397% (inactive) | 
42 | c1ccc(Nc2ccc(Nc3ccccc3)cc2)cc1 | 0.409% (inactive) | 
43 | c1csc(-c2ccc(-c3cccs3)s2)c1 | 0.986% (inactive) | 
44 | CCCCCCC[CH2][Sn]([Cl])([Cl])[CH2]CCCCCCC | 0.818% (inactive) | 
45 | Nc1ccc(N=Nc2ccccc2)cc1 | 32.3% (inactive) | 
46 | Clc1ccc(C(c2ccc(Cl)cc2)C(Cl)Cl)cc1 |  | inactive
47 | C=Cc1cccc(CCl)c1 | 0.71% [at 300 µM] (inactive) | 
48 | S=C=NCCc1ccccc1 | -1.2% (inactive) | 
49 | c1ccc(N=NNc2ccccc2)cc1 |  | inactive
50 | O=C1C(Cl)=C(Cl)C(=O)C(Cl)=C1Cl |  | inactive
51 | ClC1=C(Cl)[C@]2(Cl)[C@@H]3[C@H]4C[C@H]([C@@H]5O[C@H]45)[C@@H]3[C@@]1(Cl)C2(Cl)Cl | -0.395% (inactive) | 

Target: Acetylcholinesterase (Homo sapiens) (UniProt P22303)
Experiment: Acetylcholinesterase (AChE) small molecule antagonists: fluorescence cell-based qHTS assay (AID 1347398); also: nearly all actives have a fitted effect of over 50% in size
Details: SH-SY5Y cells; Potency: AChE activity; series mostly up to 115 µM; activity change, negative = inhibition: at the top concentration
Procedure, shortened: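 Cellular AChE inhibition: SH-SY5Y cells treated with test chemical for 30 min at 37 C, then acetylthiocholine hydrolysis followed over 40 min at room temperature via thiocholine-reactive Thiolite Green fluorescence (490/520 nm).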

Row | Structure (SMILES) | activity change, negative = inhibition | Potency
52 | Cc1ccccc1OP(=O)(Oc1ccccc1C)Oc1ccccc1C | 1.78% (inactive) | 
53 | C[C@]12Cc3cn[nH]c3C[C@@H]1CC[C@@H]1[C@@H]2CC[C@@]2(C)[C@H]1CC[C@]2(C)O | 7.7% [at 53.7 µM] (inactive) | 
54 | CCOP(=S)(NC(C)C)Oc1ccccc1C(=O)OC(C)C (stereo unspecified) | -9.06% (inactive) | 
55 | Cc1cc(C2CC2)nc(Nc2ccccc2)n1 | 2.77% (inactive) | 
56 | CC1=C2C[C@H]3[C@@H](CC=C4C[C@@H](O)CC[C@@]43C)[C@@H]2CC[C@]12O[C@@H]1C[C@H](C)CN[C@H]1[C@H]2C | -3.66% [at 53.7 µM] (inactive) | 
57 | Cc1ccc2cc3c(ccc4ccccc43)c3c2c1CC3 | -0.0848% [at 53.7 µM] (inactive) | 
58 | O=S1OCC2C(CO1)C1(Cl)C(Cl)=C(Cl)C2(Cl)C1(Cl)Cl (stereo unspecified) |  | inactive
59 | CN1C2CCC(C)(C)C1CC(OC(=O)C(O)(c1cccs1)c1cccs1)C2 (stereo unspecified) | -6.85% [at 53.7 µM] (inactive) | 
60 | CCCCCCCc1ccc(O)cc1 | -5.38% (inactive) | 
61 | CCN(CC)CCc1c[nH]c2ccccc12 | -1.06% (inactive) | 
62 | C#CCC1=C(C)C(OC(=O)C2C(C=C(C)C)C2(C)C)CC1=O (stereo unspecified) | -20.2% (inactive) | 
63 | CN1CCc2cc(Cl)c(O)cc2[C@H]2c3ccccc3CC[C@@H]21 |  | 21.9 µM (active)
64 | CSC1=N[C@@](C)(c2ccccc2)C(=O)N1Nc1ccccc1 | 2.8% (inactive) | 
65 | Oc1ccc([C@H]2CNCc3c2ccc(O)c3O)cc1O |  | 30.9 µM (active)
66 | CO/N=C(\C(=O)OC)c1ccccc1CO/N=C(\C)c1cccc(C(F)(F)F)c1 | 3.31% (inactive) | 
67 | CCOP(=O)(Sc1ccccc1)Sc1ccccc1 |  | 0.894 µM (active)
68 | FC(F)C(F)(F)OCC(Cn1cncn1)c1ccc(Cl)cc1Cl (stereo unspecified) | -1.13% (inactive) | 
69 | C[C@H]1[C@H](c2ccc(Cl)cc2)SC(=O)N1C(=O)NC1CCCCC1 | -0.765% (inactive) | 
70 | c1ccc(Nc2ccc(Nc3ccccc3)cc2)cc1 | -5.66% (inactive) | 
71 | c1csc(-c2ccc(-c3cccs3)s2)c1 | 0.909% (inactive) | 
72 | CCCCCCC[CH2][Sn]([Cl])([Cl])[CH2]CCCCCCC | -8.13% (inactive) | 
73 | Nc1ccc(N=Nc2ccccc2)cc1 | -0.0335% (inactive) | 
74 | Clc1ccc(C(c2ccc(Cl)cc2)C(Cl)Cl)cc1 |  | inactive
75 | CCN(CC)Cc1nccn1-c1ccc([N+](=O)[O-])cc1C(=O)c1ccccc1Cl | -9.91% [at 53.7 µM] (inactive) | 
76 | C=Cc1cccc(CCl)c1 | 3.05% [at 293 µM] (inactive) | 
77 | S=C=NCCc1ccccc1 | -7.02% (inactive) | 
78 | N#Cc1c[nH]cc1-c1cccc2c1OC(F)(F)O2 | 3.01% (inactive) | 
79 | c1ccc(N=NNc2ccccc2)cc1 |  | inactive
80 | O=C1C(Cl)=C(Cl)C(=O)C(Cl)=C1Cl |  | 35.5 µM (active) and 63.3 µM (active)
81 | ClC1=C(Cl)[C@]2(Cl)[C@@H]3[C@H]4C[C@H]([C@@H]5O[C@H]45)[C@@H]3[C@@]1(Cl)C2(Cl)Cl | 0.955% (inactive) | 
